# Test results: PubChem BioAssay (NCATS)
# Results filed as inconclusive are left out. The source made the active and inactive calls. Calls follow the shape of the dose curve; as a rule, active = well fitted cell-killing curve with a large enough effect; inconclusive = small, poorly fitted or top-dose-only effect; inactive = no such curve, though single readings can be large or run the other way.
# Experiment: qHTS of pediatric cancer cell lines to identify multiple opportunities for drug repurposing: Primary screen for SK-N-MC cells (AID 1347093)
# Conditions: SK-N-MC viability, CellTiter-Glo luminescence, 48 h; series mostly up to 46 µM; activity change, negative = cytotoxic: at the top concentration
# Description: Drug repurposing or repositioning has been offered as a strategy for drug development in oncology programs. This approach has special potential for childhood cancers and other rare or orphan diseases, where the expected return on new drug development has been a disincentive to pharmaceuticals.
# In this project we exploit the poly-pharmacology of drugs to discover new indications via phenotypic screening of a panel of 19 well-characterized cell lines derived from solid tumors seen in children and adolescents. The goal is to identify approved drugs with previously unrecognized anticancer properties that has the potential to reveal new mechanisms and biological processes involved in carcinogenesis or drug resistance. We employed a titration-based paradigm (quantitative high-throughput screening or qHTS), where all compounds were tested at multiple concentrations for their effect on cell viability. Concentration-response curves (CRCs) were derived directly from the primary screen, and both potency and efficacy values were used to identify compounds with robust bioactivity profiles. We screened the NIH Chemical Genomics Center (NCGC) Pharmaceutical Collection (NPC) and Mechanism Interrogation Plate (MIPE) small molecule collections of approved and investigational compounds against these cell lines; and measured metabolically active cells after 48 hours of compound treatment as a proxy for cell viability.
# Assay Submitter: Nathalia J. Martinez, National Center for Advancing Translational Sciences, National Institutes of Health, Rockville, MD, USA; email: natalia.martinez@nih.gov
# [1] Shen, M et al. Quantitative high-throughput phenotypic screening of pediatric cancer cell lines identifies multiple opportunities for drug repurposing. Oncotarget 2017 Dec 19;9(4):4758-4772. PMID 29435139.
# The cells were obtained from University of North Carolina (UNC), Pediatric Preclinical Testing Program (PPT), and Coriell Institute (CI).
# qHTS cell viability assay:
# Cells were assayed in growth media at a density of 500-1,000 cells/well. Five microliters of cells were dispensed into 1,536-well, white, solid-bottom, TC-treated plates (Greiner Bio One) using a multidrop dispenser and incubated at 37 degrees C, 5% CO2, under a humidified atmosphere for 5 hours. Twenty-three nanoliters of compounds and controls (neutral control DMSO or positive control bortezomib at final concentration of 2.3 µM) were subsequently transferred by Kalypsys pintool. For primary screens, the MIPE collection was tested at 11-point dilutions (final concentrations range from 0.78 nM to 46 µM) and the NPC collection at 8-point dilutions (final concentrations range from 0.59nM to 46 µM). Compounds tested in follow-up screens were assayed at 11-point dilutions. Cells were incubated for 48 hours, followed by addition of 3 uL of CellTiter-Glo (Promega). After a 15 min incubation at room temperature, samples were analyzed for luminescence intensity using a ViewLux High-throughput CCD imager equipped with clear filters.
# Potency is read from the fitted curve at half-maximal effect.
SMILES,"activity change, negative = cytotoxic",Potency
COP(=S)(OC)Oc1ccc(SC)c(C)c1,-12.2% (inactive),–
c1ccc2c(c1)sc1ccccc12,-15.5% (inactive),–
CN1C(=O)CCS(=O)(=O)C1c1ccc(Cl)cc1 (stereo not given),-12.2% (inactive),–
ClCCN1CCCC1,-9.49% (inactive),–
NC(=O)c1cc([N+](=O)[O-])cc([N+](=O)[O-])c1,1.29% (inactive),–
COc1ccc2c(c1OC)C(=O)O[C@H]2[C@@H]1c2cc3c(cc2CCN1C)OCO3,-3.45% (inactive),–
CN1C(=O)NC(=O)C(C)(C2=CCCCC2)C1=O (stereo not given),-16.4% (inactive),–
CC(C)NC(C)C,-1.49% (inactive),–
CCC(C)C(C)(COC(N)=O)COC(N)=O (stereo not given),-7.49% (inactive),–
CC(C)(N)Cc1ccccc1Cl,-6.23% (inactive),–
C[C@]12CC[C@H]3[C@@H](CCC4=CC(=O)CC[C@@H]43)[C@@H]1CC[C@@H]2OC(=O)CCc1ccco1,-7.87% (inactive),–
CCC1(CC)C(=O)C=CNC1=O,10.9% (inactive),–
CC(C)N(CCC(C(N)=O)(c1ccccc1)c1ccccn1)C(C)C (stereo not given),-28% (inactive),–
Nc1nc(N)nc(NC2CC2)n1,-27% (inactive),–
CC1(C)C(C=C(Cl)Cl)C1C(=O)OC(C#N)c1cccc(Oc2ccccc2)c1 (stereo not given),-1.69% (inactive),–
Nc1ccccc1C(=O)O,-14.8% (inactive),–
C=CCC1(C(C)CC)C(=O)NC(=O)NC1=O (stereo not given),-13% (inactive),–
COP(=S)(OC)Oc1cc(Cl)c(Cl)cc1Cl,16.6% (inactive),–
C[C@]12CC[C@@H]3c4ccc(OC(=O)N(CCCl)CCCl)cc4CC[C@H]3[C@@H]1CC[C@@H]2O,-15.9% (inactive),–
NC(=O)CS(=O)C(c1ccccc1)c1ccccc1 (stereo not given),15.6% (inactive),–

SMILES,"activity change, negative = cytotoxic",Potency
O=C(O)c1ccc(=O)[nH]c1,-1.75% (inactive),–
CCN(CCO)CCn1c(Cc2ccccc2)nc2c1c(=O)n(C)c(=O)n2C,-5.02% (inactive),–
CCN[C@@H](C)Cc1ccccc1,-29.2% [at 92.7 µM] (inactive),–
CCC1(c2ccccc2)C(=O)N(COC)C(=O)N(COC)C1=O,4.17% (inactive),–
CC(C)c1c(CN(C)C(C)Cc2ccccc2)n(C)n(-c2ccccc2)c1=O (stereo not given),-22.7% (inactive),–
COc1cc(CCN)cc(OC)c1OC,-20.3% [at 92.7 µM] (inactive),–
O=c1[nH]oc2c1CCNC2,-0.102% (inactive),–
C=CCN1C[C@H](C)N([C@H](c2ccc(C(=O)N(CC)CC)cc2)c2cccc(OC)c2)C[C@H]1C,13.7% (inactive),–
O=C1c2ccccc2C(=O)c2ccccc21,2.3% [at 16.1 µM] (inactive),–
O=c1oc2ccccc2c(O)c1Cc1c(O)c2ccccc2oc1=O,–,15 µM (active)
CCN[C@H](C)Cc1cccc(C(F)(F)F)c1,-0.861% [at 92.7 µM] (inactive),–
CCCCCCCCCC(=O)O[C@H]1CC[C@H]2[C@@H]3CCC4=CC(=O)CC[C@@H]4[C@H]3CC[C@]12C,6.74% (inactive),–
CCCN(CCC)C(=O)Cc1c(-c2ccc(Cl)cc2)nc2ccc(Cl)cn12,–,16.8 µM (active)
CC(C(=O)c1ccccc1)N(C)C (stereo not given),-16.3% (inactive),–
Oc1ccc(Cl)cc1,-1.16% (inactive),–
CC(C)(C)NCC(O)c1ccccc1Cl (stereo not given),-0.344% (inactive),–
CC(Cc1ccccc1)N(C)Cc1ccco1 (stereo not given),-11.8% (inactive),–
C=C(C)[C@H]1CN[C@H](C(=O)O)[C@H]1CC(=O)O,-0.488% (inactive),–
CNC(C)(C)Cc1ccccc1,-10.7% (inactive),–
CCOC(=O)CC(SP(=S)(OC)OC)C(=O)OCC (stereo not given),–,inactive
